# EPAC1 agonist – validation of human EPAC1 agonists; O95398; EPAC1 Rap1b BODIPY-GDP exchange, fluorescence; Potency, µM, for inactives: max response, positive = active, usual class: activators; actives 1% (n = 16,000); also: nearly all actives have a fitted effect of over 70% in size
# EPAC2 antag – validation of human EPAC2 antagonists | Q8WZA2 | EPAC2 Rap1B BODIPY-GDP exchange, fluorescence | Potency, µM (top dose mostly 112 µM), for inactives: at the highest dose activity, negative = inhibition, actives largely listed as inhibitors | actives 1.7% (n = 16,000);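 also: 100% = activation by cAMP agonist control; nearly all actives have a fitted effect of over 40% in size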
#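 Fluorescent exchange read-out: 100 nM EPAC2 with 250 nM RAP1B–BODIPY-GDP and 50 uM GDP; BODIPY-GDP release lowers fluorescence. Read at 480/540 nm every 5 min for 30 min at room temperature; normalized to 6.5 mM cAMP.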
# * = called active by the depositor; i = inactive; ? = inconclusive; ! = not active in a repeat; [ ] = remark or other dose. This is a sample that favours compounds with a hit; in the whole collection about 3.1% have one here. Calls follow the shape of the dose curve; as a rule, active = well fitted curve in the direction sought with a large enough effect; inconclusive = small, poorly fitted or top-dose-only effect, or another doubt; inactive = no such curve, though single readings can be large; an effect the other way counts as inactive or inconclusive. Unless noted, % is scaled to controls: 0 for no effect and ±100 for the full control effect; potency is read from the fitted curve at half-maximal effect.
SMILES,EPAC1 agonist,EPAC2 antag
COCCn1c(=O)c(-c2cccs2)nc2cnc(N3CCOCC3)nc21,112µM*,15%
C[C@@]12CCC3c4ccc(O)cc4CCC3C1CCC2O (stereo partly drawn),10%,-20%
CN1CCN(c2ncc3nc(-c4cccs4)c(=O)n(Cc4ccc(F)cc4)c3n2)CC1,13%,2%
COc1ccc2cc(CCC(C)=O)ccc2c1,-37%,16µM*!
O=S1(=O)CCOC[C@H](CC2CCCCC2)N1Cc1ccccc1F,-21%,?
O=S(=O)(c1ccccc1)N1CCC2(CCCN(Cc3cc(C(F)(F)F)cc(C(F)(F)F)c3)C2)CC1,23%,-27%
C#CCN(Cc1nc(N2CCOCC2)c2ccc(Cl)cc2n1)Cc1ccco1,5%,50µM*
COc1ccc(-n2c(=O)c(-c3cccs3)nc3cnc(N4CCOCC4)nc32)cc1,?,-26%
COc1cc(O)ccc1CN1CCc2nnc(C(C)NC(=O)c3cc(F)ccc3F)n2CC1 (stereo not drawn),-13%,6%
CCN1CCCC1CNC(=O)c1cc(S(=O)(=O)CC)ccc1OC (stereo not drawn),-1%,240%
COC(=O)N1CCC[C@@]2(CCN(c3ccccc3)C2)C1,-1%,-36%
O=C(OCCOCCO)c1ccccc1Nc1cccc(C(F)(F)F)c1,-8%,-20%[56.6 µM]
CCOC(=O)C1=C(C)NC(C)=C(C(=O)OC)C1c1cccc([N+](=O)[O-])c1 (stereo not drawn),0%,7.9µM*!
COc1ccc(C(=O)N2CCC3(CCCN(Cc4cc(C(F)(F)F)cc(C(F)(F)F)c4)C3)CC2)cc1,-78%,35µM*
Cc1onc(-c2ccccc2Cl)c1C(=O)N[C@@H]1C(=O)N2[C@@H]1SC(C)(C)[C@@H]2C(=O)O,-28%,24%[56.6 µM]
COC(=O)CCC[N+](C)(C)C,-14%,10%
C#CCCCCCCCCCCCc1ccco1,-128%,-22%
CN(Cc1cccc2ncccc12)C(=O)c1cnn(-c2ncc3c(n2)-c2ccccc2CC3)c1C1CC1,0%,-8%
CS(=O)(=O)Nc1cccc(-c2nc(NC3CC3)c3ccccc3n2)c1,-17%,-12%
O=c1c(-c2cccs2)nc2cnc(N3CCNCC3)nc2n1Cc1cccs1,?,56µM*
CC#CCC(C)[C@H](O)/C=C/[C@@H]1[C@H]2C/C(=C/CCCC(=O)O)C[C@H]2C[C@H]1O (stereo partly drawn),-23%,4%
O=C(C[n+]1cccc2cc(Cl)ccc21)c1ccc(Br)cc1,112µM*,-26%
Cc1c(C(=O)NC2CCCCC2)sc2ncnc(NCCN(C)C)c12,-14%,-13%
O=c1c(-c2ccccc2)nc2cnc(N3CCNCC3)nc2n1Cc1ccc(F)cc1,-10%,-14%
CN(C)CCC(c1ccc(Br)cc1)c1ccccn1 (stereo not drawn),-3%,-26%
SMILES,EPAC1 agonist,EPAC2 antag
COc1ccc(/C=C/C(=O)c2cc(O)ccc2O)cc1,9%,?
CCCCCCOc1ccccc1C(N)=O,-10%,?
O=C(NCc1nnc2n1CCN(Cc1ccnc3ccccc13)CC2)c1cccc(F)c1,-27%,?
C[N+]1(CC(=O)c2ccc(F)cc2)CCc2ccccc2C1 (stereo not drawn),25%,3%
Nc1ncnc2c1nc(Cl)n2C1OC(CO)C(O)C1O (stereo not drawn),18%,-4%
CC(=O)OCC1=C(C(=O)O)N2C(=O)C(NC(=O)Cc3cccs3)C2SC1 (stereo not drawn),29%,23%
COC(=O)C1=C(C)NC(C)=C(C(=O)OCCSc2ccccc2)[C@@H]1C,17%,?
CN1CCC(=O)N([C@H](CN=[N+]=[N-])Cc2ccccc2)CC1,?,-17%
CN1[C@@H]2CC(OC(=O)[C@H](CO)c3ccccc3)C[C@@H]1[C@H]1O[C@H]12 (stereo partly drawn),10%,?
O=C(Nc1cccc(C2=NCCN2)c1)Nc1cccc(C2=NCCN2)c1,18%,-44%
Oc1ccc(-c2cnccn2)cc1CN1CCN(C2CCCCC2)CC1,-3%,-4%
C=C1C[C@]23C[C@@]1(O)CC[C@H]2[C@@]12C=C[C@H](O)C(C)(C(=O)O1)[C@H]2[C@@H]3CC(=O)O,-9%,14%
C[C@H](N)C(=O)O,4%,-16%
CCCCCCCCCCCCCCCC[N+](C)(C)Cc1ccccc1,-43%,79µM*
COc1ncc2nc(-c3ccccc3)c(=O)n(Cc3cccs3)c2n1,112µM*,?
CCCCC/C=C\C/C=C\C/C=C\C/C=C\CCCC(=O)O,-17%,?
Nc1cc(-c2ccncc2)c[nH]c1=O,?,35µM*!
COc1ccc(-c2[nH]ncc2CN2CCOc3c(cc(-c4cccc(OC)n4)cc3OC)C2)cc1,-2%,6%
Oc1ccc(/C=C/c2cc(O)cc(O)c2)cc1,?,50µM*!
O=S(=O)(O)c1ccc2c(N=Nc3ccc(S(=O)(=O)O)c4ccccc34)c(O)c(S(=O)(=O)O)cc2c1,-63%,50µM*
c1ccc(C(NCc2cccnc2)(c2ccccc2)c2ccccc2)cc1,?,10µM*
COc1ccc(-c2nc3cnc(N4CCN(C)CC4)nc3n(C)c2=O)cc1,3%,-15%
COc1ccc(C(=O)N2CCC3(CC2)CN(c2ccncc2)C3)cc1,100µM*,-30%
COCCOC(=O)C1=C(C)NC(C)=C(C(=O)OC(C)C)C1c1cccc([N+](=O)[O-])c1 (stereo not drawn),4%,?
O=C(Nc1cccc(F)c1)N1CCC2(CC1)CCN(C(=O)c1ccncc1)CC2,-48%,-14%
SMILES,EPAC1 agonist,EPAC2 antag
Nc1ncnc2c1nc(Sc1ccc(Cl)cc1)n2[C@H]1OC2COP(=O)(O)O[C@@H]2C1O (stereo partly drawn),0.18µM*,0.5µM*
CCCN(CCC)c1ccc(/C=C/c2ccnc3ccccc23)cc1,100µM*,262%
CC(=O)c1ccc2c(c1)N(CCCN1CCN(CCO)CC1)c1ccccc1S2,7%,54%
CCCCCCCC(=O)OC[C@H](CO)OC(=O)CCCCCCC,-23%,?
CCCCCCC/C=C\CCCCCCCCC(=O)O,-26%,28µM*
Cc1c(C(=O)NCCCc2ccncc2)cnn1-c1nccc(-c2ccccc2F)n1,0%,-4%
Cc1ccccc1-c1nccc(Nc2ccc(F)cc2)n1,-90%,?
Nc1cc(N)cc(N)c1,10%,56µM*
O=c1cnc2cnc(OCc3ccccc3)nc2n1CCc1ccccc1,?,22µM*
COc1ccc(SC[C@H](C)CN2CC[C@H](O)CCC2=O)cc1,20%,-5%
Cc1nc2cnc(Oc3ccccc3)nc2n(Cc2cccs2)c1=O,25%,?
CCNc1ncc2nc(-c3cc(F)cc(F)c3)c(=O)n(Cc3cccs3)c2n1,-51%,-11%
OCCN1CCN(CCCN2c3ccccc3Sc3ccc(C(F)(F)F)cc32)CC1,17%,50µM*!
COc1cc2ncc(-c3ccccc3)nc2cc1OC,-3%,-18%
O=c1c(-c2cccs2)nc2cnc(Oc3ccccc3)nc2n1C1CC1,-22%,-22%
O=c1c(-c2ccc(F)cc2)nc2cnc(Nc3ccccc3)nc2n1Cc1cccs1,100µM*,?
COc1ccc(CNC(=O)C[C@H]2C(=O)N(Cc3ccc(OC)cc3)C[C@@H]2Cc2ccccc2)cc1,2%,?

# Assay outcomes deposited in PubChem by National Center for Advancing Translational Sciences (NCATS).
